Assay outcomes as filed in PubChem.
An excerpt weighted towards active compounds, which were near 3.1% of everything screened.
p53ts 32C kill = cytotoxicity in p53ts cells at permissive temperature; H1299-p53A138V at 32C, ATP luminescence viability, 24 h; Potency, µM (highest dose often 46.1 µM), hits mostly cytotoxic; 0.93% of 130,000 active; AID 924; note: nearly all actives have a fitted effect of over 55% in size
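Cells: H1299 p53ts (A138V), 600/well, pre-incubated 16–30 h at 37C. Cpd up to 46 uM, 24 h, 32C. Readout: ATPlite luminescence, 20 min RT. Normalization: DMSO vs tamoxifen 100 uM. AC50 by Hill equation.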
Peg3 imprint = genomic imprint erasure induction | mouse ES Peg3-LacZ reporter, beta-gal luminescence, 40 h | Potency, µM (highest dose often 60.7 µM), hits mostly activators | 0.02% of 110,000 active
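Gelatin-coated wells received 300 freshly trypsinized female ES cells with a Peg3LacZ-Neo reporter on the maternal allele, then incubated 40 hours at 37C. BetaGlo was added for 5 minutes at room temperature before a single luminescence read.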
IkB sig inh = inhibitors of IkB signaling in ABC-DLBCL cells; AID 445; ABC-DLBCL IkBa-CBG/CBR dual luciferase ratio, 4 h; response scale: scaled: untreated 0%, proteasome inhibitor 100%; 0.04% of 110,000 active; Potency, µM (doses to about 57.1 µM); active = well fitted curve in the direction sought with a large enough effect in the signal ratio, not every such curve was filed as active; inconclusive = small, poorly fitted or top-dose-only effect, or a change in a side signal; the % refers to the signal ratio;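 note: the direction sought is a rising ratio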
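Curves were fitted separately to fusion (green), unfused (red) and ratio luminescence, then classed by r2, magnitude and activity. Cells: OCI-Ly3, 4 h compound plus doxycycline at 37C; 10 uM MG-132 defined full response.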
p53ts 39C tox = cytotoxicity in p53ts cells at nonpermissive temperature | H1299-p53A138V viability at 39C, ATP luminescence, 24 h | Potency, µM (series often up to 46.1 µM), hits mostly cytotoxic | 1.5% of 130,000 active; note: nearly all actives have a fitted effect of over 55% in size
TSHR agonist = activates the human thyroid stimulating hormone receptor; P16473; HEK293-CNG-TSHR cells (CNG channel as cAMP sensor), membrane potential dye, cAMP; Potency, µM (series often up to 57.1 µM), hits mostly activators; 0.48% of 73,000 active; active = well fitted activation curve with a large enough effect in the main read-out, with a control signal flat, not every such curve was filed as active; inconclusive = small, poorly fitted or top-dose-only effect, or a change in a side signal; inactive = no such curve, though single readings can be large or run the other way; reference of the percent scale not stated here;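 note: the control signal comes from parental cells without the receptor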
Target sequence (P16473 whole entry, looked up): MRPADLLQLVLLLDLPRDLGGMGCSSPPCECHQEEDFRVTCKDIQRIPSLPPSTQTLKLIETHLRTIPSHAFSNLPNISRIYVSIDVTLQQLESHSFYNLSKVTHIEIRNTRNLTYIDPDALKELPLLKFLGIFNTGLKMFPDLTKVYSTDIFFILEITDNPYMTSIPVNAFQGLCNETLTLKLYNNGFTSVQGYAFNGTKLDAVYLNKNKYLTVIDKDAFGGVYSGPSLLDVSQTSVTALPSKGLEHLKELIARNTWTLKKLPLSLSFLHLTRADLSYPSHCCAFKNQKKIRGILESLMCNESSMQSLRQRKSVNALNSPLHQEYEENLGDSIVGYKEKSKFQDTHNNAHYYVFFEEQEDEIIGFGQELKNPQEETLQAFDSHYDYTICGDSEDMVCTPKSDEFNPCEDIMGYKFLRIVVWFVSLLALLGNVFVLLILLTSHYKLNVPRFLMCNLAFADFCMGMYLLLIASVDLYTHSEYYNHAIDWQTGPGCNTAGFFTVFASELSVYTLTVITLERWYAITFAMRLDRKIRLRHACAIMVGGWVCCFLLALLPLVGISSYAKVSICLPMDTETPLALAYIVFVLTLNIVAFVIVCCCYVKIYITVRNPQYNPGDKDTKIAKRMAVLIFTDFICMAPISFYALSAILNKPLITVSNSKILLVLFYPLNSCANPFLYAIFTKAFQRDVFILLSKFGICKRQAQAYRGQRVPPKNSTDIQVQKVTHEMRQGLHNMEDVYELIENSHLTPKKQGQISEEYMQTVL
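HEK 293 cells stably expressing TSHR and a cAMP-gated CNG channel; parental CNG-only cells as counterscreen. Cells preloaded 60 min with membrane potential dye plus 100 uM RO 20-1724, then compound 30 min; fluorescence read at 590 nm.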
HEK293 cAMP cs = raises cAMP in parental HEK293 cells, TSHR agonist counter-screen; parental HEK293 CNG cAMP sensor, membrane potential fluorescence; Potency, µM (top dose mostly 57.1 µM), actives largely listed as activators; 2.5% of 73,000 active; AID 938; note: nearly all actives have a fitted effect of over 55% in size
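Parental HEK 293 cells stably expressing a modified CNG channel (no TSHR) report cAMP rise as membrane depolarization. Membrane potential dye with 100 uM RO 20-1724 was loaded for 60 min at room temperature, then compound added for 30 min; fluorescence read at 590 nm.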
Numbers stand for hits; . = inactive; ? = inconclusive; / = not tested or not shown; ! = a repeat was not active; [ ] = remark or other dose. Unless noted, calls come from the whole dose curve; as a rule, active = well fitted curve in the direction sought with a large enough effect; inconclusive = small, poorly fitted or top-dose-only effect, or another doubt; inactive = no such curve, though single readings can be large; an effect the other way counts as inactive or inconclusive.

SMILES	p53ts 32C kill	Peg3 imprint	IkB sig inh	p53ts 39C tox	TSHR agonist	HEK293 cAMP cs
COc1ccc2c(c1)CCc1c(C(=O)Nc3cnn(Cc4ccc(Cl)cc4Cl)c3)noc1-2	.	.[10.9 µM]	?	.	/	/
Cc1ccc2cc3cc(C(=O)N(C)C4CCCCC4)oc3nc2c1	?	.	.	?	.	.
CC(=O)c1cccc(NC(=O)c2cnn3ccccc23)c1	?	.	.	?	.	.
COC(=O)CNC(=O)[C@@]1(Cc2ccccc2)C=C[C@@H](C)N1C(=O)c1ccccc1	.	.	/	.	?	?
O=C(O)c1coc2ccccc12	.	.	.	.	.	.
N=c1n(Cc2ccccc2)c2ccccc2n1CC(O)COc1ccccc1 (stereo not drawn)	.	.	.	.	.	.
Cc1ccc(C(=O)Nc2nnc(S(=O)(=O)N(C)Cc3ccco3)s2)cc1	.	.[10.9 µM]	.	.	/	/
COc1ccc(-c2nnc(COc3ccc4ccccc4c3)o2)cc1OC	.	.	?	.	?	4µM
COc1ccc(OC)c(C(c2nnnn2CCC(C)C)N2CCN(C(=O)c3ccco3)CC2)c1 (stereo not drawn)	.	.	.	.	?	16µM
CN1/C(=C\C(=O)c2cccs2)Sc2ccccc21	10µM	.	?	10µM	?	?
CC1CCCCN1C(=O)Cn1cc(C(=O)c2ccco2)c2ccccc21 (stereo not drawn)	.	.	.	.	?	?
O=c1c(-c2ccc(F)cc2)nc2cnc(N3CCNCC3)nc2n1-c1ccccc1	13µM	.	.[11.4 µM]	?	.	.
COc1ccc(OC)c(NC(=O)C(Cc2ccccc2)NS(=O)(=O)c2ccc3c(c2)CCC(=O)N3)c1 (stereo not drawn)	.	.[10.9 µM]	?	.	/	/
Cc1c(C)c2c(c(C)c1O)CC[C@@](C)(C(=O)O)O2	.	.	.	.	?	?
COc1ccc(Cl)cc1NC(=O)c1cc2c(=O)n3ccccc3nc2s1	.	.[10.9 µM]	.	?	/	/
CCCn1c(NC(=O)C2CCN(S(=O)(=O)c3cccs3)CC2)nc2ccccc21	.	.	?	.	?	?
N#C/C(=C\c1ccc(Sc2ccc(Cl)cc2)o1)c1nc2ccccc2[nH]1	/	/	/	.	/	/
O=C(Nc1ccc(S(=O)(=O)Nc2ccccc2)cc1)C1COc2ccccc2O1 (stereo not drawn)	?	/	/	22.4µM	/	/
O=C(Nc1c2c(nn1-c1ccc(Cl)cc1)CS(=O)(=O)C2)c1ccc2c(c1)OCO2	.	.	.	.	?	25µM
CS(=O)(=O)N1CCc2cc(C(=O)NCc3ccccc3)ccc21	.	.[10.9 µM]	.	.	/	/
O=C(Cc1ccc(Cl)cc1)NC1CC(=O)N(c2ccc3c(c2)OCCO3)C1 (stereo not drawn)	.	.[10.9 µM]	.	.	/	/
COC(=O)[C@@]1(Cc2ccc(F)cc2)[C@H]2c3cc(C(=O)N(C)C)n(Cc4ccc(C)o4)c3C[C@H]2CN1C(=O)c1ccccc1	.	.	/	.	?	3.2µM
O=C1c2ccccc2C(=O)C1c1ccc2ccccc2n1	?	.	?	2.51µM	.	.
CCOCCN1CCN(c2c(CC)c(C)nc3cc(-c4cc(OC)cc(OC)c4)nn23)CC1	.	/	/	.	/	/
FC(F)(F)c1ccccc1-c1nc(N2CCOCC2)c2ccccc2n1	.	?	.[11.4 µM]	.	?	1µM
SMILES	p53ts 32C kill	Peg3 imprint	IkB sig inh	p53ts 39C tox	TSHR agonist	HEK293 cAMP cs
CCOC(=O)c1cc(NC(=O)NCc2ccco2)c(C)nc1C	.	.	.	.	10µM	.[2.29 µM]
CCCc1noc2c1/C(=N\O)CC(CC(C)SCC)C2 (stereo not drawn)	.	/	/	?	25µM	.
O=C(Cn1c(-c2cccs2)cc2ccccc21)N1CCN(c2ccccc2F)CC1	.	/	/	/	/	/
O=C(Nc1sc2c(c1C(=O)O)CCCCC2)c1ccco1	13µM	.	?	13µM	.	.
Cc1cccc(CSc2nncc(=O)[nH]2)c1	.	.	.	.	.	.
CCOc1ccc2nc(N3CCCC(C(=O)NCCc4ccc(Cl)cc4)C3)sc2c1 (stereo not drawn)	.	.[10.9 µM]	?	?	/	/
COc1ccccc1C(=O)Nc1ccc2c(c1)OCO2	?	.	.	?	?	?
COc1ccc(OCc2cccc(C(=O)O)c2)cc1	6.3µM	.	?	5µM	.	.
CC(=O)OC1CC2C(C)(C)C(=O)[C@@H]3OC3[C@@]2(C)C2CC[C@]3(C)C(=CC(=O)OC3c3ccoc3)[C@]12C (stereo partly drawn)	.	.	/	.	/	/
Cc1ccc(C)c(NC(=O)CN2C(=O)CCc3ccccc32)c1	.	.[10.9 µM]	.	.	/	/
Cc1cccc(C(=O)Nc2ccccc2C(=O)OCc2c(C)noc2C)c1	.	.	?	.	?	15.8µM
O=c1sc2ccccc2n1COc1ccccc1	.	.	.	.	?	25.1µM
c1ncc(-c2ccoc2)c(NC2CC2)n1	.	?	.[11.4 µM]	.	?	4µM
CN(c1ccccc1)S(=O)(=O)c1ccc(NC(=O)c2nc(S(C)(=O)=O)ncc2Cl)cc1	?	.[10.9 µM]	?	3.2µM	/	/
Cc1c(C(=O)Nc2ccc(C(=O)O)cc2)nnn1-c1ccccc1	10µM	.[10.9 µM]	?	?	/	/
COc1cc(OC)cc(C(=O)Nc2ccc3nc4c(c(Nc5ccc(OC)c(OC)c5)c3c2)CCCC4)c1	?	?	.	?	/	/
C=CCC(CC=C)(CNC(=O)C(=O)Nc1cc(C)ccc1OC)c1ccc(OC)c(OC)c1	.	.[10.9 µM]	?	.	/	/
Nc1ccc2oc(-c3ccc4nc[nH]c4c3)nc2c1	8.9µM	/	/	14µM	/	/
Cn1cc(C(=O)c2ccc(Cl)cc2)cc1-c1nc2ccccc2n1C	.	.	?	.	?	31.6µM
CSc1nsc(SCC(=O)N2CCc3ccccc32)n1	.	.	.	.	?	25.1µM
CCc1ccc(NC(=O)c2sc(-n3nc(C)c(Cc4ccc(OC)cc4)c3C)nc2C)cc1	.	.[10.9 µM]	.	.	/	/
CCOc1ccc(-n2c(SCc3nc(-c4cccs4)no3)nnc2-c2ccncc2)cc1	.	.	.	.	?	3.2µM
C=CCn1c(SCC(O)Cn2c3ccccc3c3ccccc32)nnc1-c1ccco1 (stereo not drawn)	.	.	?	.	?	25µM
CCOc1ccc2nc(NC(=O)c3ccccc3)sc2c1	6.31µM	.[10.9 µM]	?	?	/	/
CCc1nc2ccc(C(=O)NCc3ccc(SC)cc3)cc2nc1CC	.	.[10.9 µM]	.	.	/	/
CCc1ccc(C(=O)c2cn(CC(=O)Nc3cc(OC)cc(OC)c3)c3ccc(CC)cc3c2=O)cc1	.	.[10.9 µM]	?	13µM	/	/
O=C(CSc1nnc(-c2ccccc2)o1)N1CCc2ccccc2C1	.	.	.	.	/	.
